# Assay results reported in PubChem BioAssay (NCI).
# Compounds without any hit were thinned out: in the full panel of roughly 83,000, 20% have a hit.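 Values shown are percent growth following 48 h exposure of cells in 96-well plates to a single concentration of compound; below 10 was considered active.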 Unmarked numbers belong to inactive results. Activity calls are given as the source filed them.
# How the values were obtained:
# Assay in all cases: NCI-60 one-dose screen, 48 h (100 = growth as untreated, 0 = no growth, -100 = all killed)
# Details in all cases: 10 µM unless noted
# [1] = system: T-47D breast
# [2] = system: BT-549 breast
# [3] = system: SW-620 colon
# [4] = system: MCF7 breast
# [5] = system: HCT-116 colon
# [6] = system: HCC-2998 colon
# [7] = system: KM12 colon
# [8] = system: MDA-MB-435 melanoma
SMILES,growth [1],growth [2],growth [3],growth [4],growth [5],growth [6],growth [7],growth [8]
COC(=O)/C=C1/SC(=Nc2cccc(Cl)c2)N(CCc2c[nH]c3ccc(O)cc23)C1=O,12.6%,0.746% (active),0.219% (active),15.9%,-33% (active),2.25% (active),18.9%,–
C[C@@H]1O[C@@H](O[C@@H]2C[C@H](c3ccc4c(c3O)C(=O)C3=C(C4=O)[C@@]4(O)C(=O)C[C@](C)(O)C[C@@]4(O)C=C3)O[C@H](C)[C@H]2O)C[C@H](O)[C@@H]1O,93.8%,100%,95%,91.8%,98.9%,102%,99.7%,–
CC(C)c1ccc(NC(=O)Nc2ccc(NC(=O)c3ccccc3N)cc2)cc1,38.2%,77%,54.1%,31.6%,51.8%,23.5%,29.8%,–
Nc1c(C(=O)Nc2ccccn2)sc2nc3c(cc12)C(O)CCC3 (centres undefined),15%,58.2%,21.8%,13.2%,30.5%,70.7%,18.3%,–
COc1ccc(-c2cc(-c3cc(OC)c(OC)c(OC)c3)c(C#N)c(=O)n2CCCCCC(=O)NO)cc1,71.7%,99.5%,101%,89%,88%,110%,93.4%,–
Cn1cc(-c2csc(-c3cn(C)c4ccc(Br)cc34)n2)c2cnccc21,-47.3% (active),86.2%,-70% (active),-74.7% (active),-89.8% (active),-84.3% (active),-87.4% (active),–
COc1ccc2nc3ccccc3c(NCc3ccc(F)cc3)c2c1,36.5%,35%,14.7%,-27.7% (active),8.89% (active),-77.6% (active),28.7%,–
Fc1ccc(CNc2c3ccccc3nc3ccccc23)cc1,31.1%,80.7%,22.8%,7.09% (active),12.6%,18.3%,28.3%,–
O=C(CCC(=O)c1nc2ncccc2[nH]1)NN1C(=O)CSC1c1ccc(Cl)cc1 (centres undefined),90.7%,120%,81.4%,87%,86%,112%,94.7%,–
O=C1/C(=C/c2ccc(Br)cc2)COc2ccc(O)c(O)c21,-16.3% (active),3.5% (active),-35.9% (active),4.13% (active),-15.9% (active),-66.3% (active),-68% (active),–
CCOC(=O)C1=C(C)N=C2SC=C(c3ccccc3)N2[C@H]1c1cn[nH]c1-c1ccc(Cl)cc1,38.8%,34.1%,37.7%,21.7%,18.5%,109%,59.4%,–
Cc1cc2nc(-c3c(-c4ccc(F)cc4)nc4sccn34)[nH]c2cc1C,85.7%,109%,108%,91.6%,103%,106%,96.7%,103%
C[C@@H]1CC[C@@]2(OC1)O[C@H]1C[C@H]3[C@@H]4CC=C5C[C@@H](O[C@@H]6O[C@H](CO)[C@@H](O[C@@H]7O[C@@H](CO)[C@H](O)[C@H]7O)[C@H](O)[C@H]6O[C@@H]6O[C@@H](C)[C@H](O)[C@@H](O)[C@H]6O)CC[C@]5(C)[C@H]4CC[C@]3(C)[C@H]1[C@@H]2C,-22.6% (active),-59.4% (active),-86.4% (active),-87.9% (active),-84% (active),-75.9% (active),-90.6% (active),–
COc1cc(C(=O)/C=C/c2ccc(N3CCN(C)CC3)cc2)cc(OC)c1OC,95.8%,100%,88%,96%,104%,101%,99.3%,95.5%
CCNc1nc(-c2ccc(F)cc2)c(C#N)c(=O)n1C,39.3%,42.1%,69.3%,63.4%,52.1%,88.8%,72.1%,75.2%
CC(C)c1ccc(-n2c(=S)[nH]c3sc4c(c3c2=O)CCC(=O)C4)cc1,11.7%,26.3%,48.5%,85.4%,53.5%,40.1%,18.6%,91.8%
CN(C)Cc1ccc(C(=O)Nc2ccc3ncnc(Nc4ccc(Oc5cccc(F)c5)c(Cl)c4)c3c2)cc1,10%,80.2%,-73.1% (active),-62.1% (active),-39.7% (active),-65.3% (active),-5.02% (active),–

SMILES,growth [1],growth [2],growth [3],growth [4],growth [5],growth [6],growth [7],growth [8]
CN1CCN(c2ccc3c(c2)nc(NNC(=O)c2cnccn2)c2cccn23)CC1,37.9%,41.2%,34.1%,13.8%,23.1%,47.8%,19.3%,32.6%
c1ccc(CCc2ccccc2-c2cc(-c3ccccc3)on2)cc1,55.4%,–,91%,74.7%,59.8%,90.4%,87.5%,105%
O=C1Nc2ccc(F)cc2/C1=N/c1nnc(Sc2ccccc2)s1,61.5%,–,91.9%,22.2%,99.3%,104%,88%,99.7%
CC(C)c1ccc(C(=O)Nc2sc3cc(O)ccc3c2C#N)cc1,36.4%,–,28.7%,13.8%,15%,60.3%,21%,-42.9% (active)
NC(=O)OCCn1cc(-c2nc(-c3c[nH]c4ncccc34)cs2)c2ccccc21,44.7%,–,8.68% (active),18.3%,30.8%,71.7%,23%,-33.4% (active)
N=C(N)c1ccc(-c2ccc(-c3ccc(Cl)cc3)o2)o1,26.5%,–,-69.7% (active),-70.9% (active),-76.1% (active),-81.1% (active),-84.9% (active),-89.1% (active)
O=C(/C=C/c1ccc(Br)cc1)c1ccc(-n2cc(CN3CCN(c4cc5c(cc4F)c(=O)c(C(=O)O)cn5C4CC4)CC3)nn2)cc1,80%,–,95.5%,64.8%,7.82% (active),98.5%,88.8%,–
CC1=NN(c2ccc(Cl)cc2)CC1(C)N=O (centres undefined),60.8%,–,43.7%,29.7%,30.9%,102%,99.5%,–
OC(c1ccccc1)(c1ccccc1)c1ccccc1-c1ccccc1,69.8%,–,82.4%,83.5%,72.1%,88.5%,93.6%,108%
CCOC(=O)c1cn2ncnc(Oc3ccc(NC(=O)NC4CC4)c(F)c3)c2c1C,93.8%,–,96.2%,92.6%,76.9%,110%,101%,95.9%
Oc1c(Cl)cc(Cl)c2ccc(Cn3cc(-c4cccc(C(F)(F)F)c4)nn3)nc12,58.9%,–,28.7%,42.3%,14%,99.5%,100%,73.9%
CCCNc1nc2ccccc2c2c(=O)c3cccc(Cl)c3sc12,51.8%,–,97.8%,31.2%,72.4%,103%,90.4%,101%
COc1cccc(C(=O)OCC(O)C(=O)NC23CC4CC(CC(C4)C2)C3)c1 (centres undefined),98.3%,102%,99.6%,89.1%,96.7%,105%,108%,–
N=C(N)c1ccc(-c2ccc(-c3ccc(Cl)cc3Cl)s2)cc1F,14.8%,–,-64% (active),-65.8% (active),-36.6% (active),-81.7% (active),-86.3% (active),-79.9% (active)
COc1cc2c3c(n(CCCCNCCCn4c5c(c6cc(OC)c(OC)cc6c4=O)C(=O)c4cc6c(cc4-5)OCO6)c(=O)c2cc1OC)-c1cc2c(cc1C3=O)OCO2,88.7%,–,95.2%,93.6%,93.9%,105%,93.8%,105%
C#CC#CC#CC#CC#CC#CC#CC#CC[C@H]1OC[C@@H](COC(=O)O[C@@H](C(=O)O[C@H]2C[C@@]3(O)[C@@H](OC(=O)c4ccccc4)[C@@H]4[C@]5(OC(C)=O)CO[C@@H]5C[C@H](O)[C@@]4(C)C(=O)[C@H](OC(C)=O)C(=C2C)C3(C)C)[C@@H](NC(=O)c2ccccc2)c2ccccc2)O1,53.4%,53.2%,42.4%,33.7%,18%,48.3%,16.7%,–
